37 compounds from PubChem BioAssay AID488853 (National Center for Advancing Translational Sciences (NCATS), 2010) can be followed below.

Activity calls are given as the source filed them. Calls follow the shape of the dose curve; as a rule, active = well fitted curve in the direction sought with a large enough effect; inconclusive = small, poorly fitted or top-dose-only effect, or another doubt; inactive = no such curve, though single readings can be large or run the other way.

For this test, the target named is Lysosomal acid glucosylceramidase (Homo sapiens) (UniProt P04062). The test can be described thus: qHTS Assay for Inhibitors and Activators of N370S glucocerebrosidase as a Potential Chaperone Treatment of Gaucher Disease: Activity in Non-Mutant Spleen Using Alternate Substrate Confirmation for Probe SAR. Particulars: human spleen homogenate, resorufin-glucoside fluorescence, 40 min; series mostly up to 57.5 µM. The source says: NIH Chemical Genomics Center [NCGC] NIH Molecular Libraries Probe Production Centers Network [MLPCN] MLPCN Grant: MH086442-01 Assay Submitter (PI): Wei Zheng Glucocerebrosidase (GC) catalyzes the hydrolysis of beta-glucocerebroside to glucose and ceramide in lysosomes. Mutations in the glucocerebrosidase gene result in Gaucher disease, an autosomal recessive lysosomal storage disorder. Many of the mutations encountered in patients with Gaucher disease are missense alterations that may cause misfolding, decreased stability and/or mistrafficking of this lysosomal protein. […] These inhibitors include iminosugar analogs and three non-iminosugar inhibitors identified from a previous HTS of 62,000 compounds with the wild type recombinant enzyme. However, the enhancement of enzyme activity by the chaperone action of an enzyme inhibitor must be balanced against the direct inhibition of the enzyme. An enzyme activator could also function as a chaperone by binding to the enzyme and helping to correct its misfolding and mistrafficking. While activators for GC have not yet been identified, they may have better therapeutic potential than inhibitors. Therefore the discovery and development of chemical activators may provide a new strategy for the chaperone therapy. We have optimized a new assay using N370S mutant GC derived from the spleen of a Gaucher patient. […] In addition, the MLPCN compound library has expanded, which increases the chance of finding new and better probes. This confirmation assay tests for compound activity in spleen homogenate containing wildtype enzyme using an alternate resorufin-based substrate.
Chain of Lysosomal acid glucosylceramidase (Homo sapiens) (P04062 whole entry, looked up): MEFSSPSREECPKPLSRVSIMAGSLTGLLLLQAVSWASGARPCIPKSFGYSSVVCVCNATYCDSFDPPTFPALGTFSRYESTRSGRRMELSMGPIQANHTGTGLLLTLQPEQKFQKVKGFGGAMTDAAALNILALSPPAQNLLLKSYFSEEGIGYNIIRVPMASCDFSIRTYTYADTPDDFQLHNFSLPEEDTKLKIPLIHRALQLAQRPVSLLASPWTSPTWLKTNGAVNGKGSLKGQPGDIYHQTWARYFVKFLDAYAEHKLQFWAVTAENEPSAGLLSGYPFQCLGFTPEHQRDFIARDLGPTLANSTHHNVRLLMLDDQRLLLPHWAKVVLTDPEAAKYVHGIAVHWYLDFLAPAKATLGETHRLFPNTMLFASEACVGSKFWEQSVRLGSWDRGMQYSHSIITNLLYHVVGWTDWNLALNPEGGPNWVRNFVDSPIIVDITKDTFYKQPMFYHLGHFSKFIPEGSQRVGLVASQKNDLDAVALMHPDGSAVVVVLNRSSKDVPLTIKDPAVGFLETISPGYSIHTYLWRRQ
NCGC Assay Protocol Summary: This is a fluorogenic enzyme assay with resorufin-beta-D-glucopyranoside as the substrate and wildtype glucocerebrosidase from human spleen homogenate as the enzyme preparation. Upon the hydrolysis of this fluorogenic substrate, the resulting product, […] which can be detected by a standard fluorescence plate reader. Data were normalized to the controls for basal activity (without enzyme) and 100% activity (with enzyme). The AC50 values were determined from concentration-response data modeled with the standard Hill equation. Assay buffer: 50 mM citric acid (titrated with potassium phosphate to pH 5.0), 100 mM potassium chloride, 10 mM sodium chloride, 1 mM magnesium chloride, 0.01% Tween-20. 1536-well assay protocol: (1) Add 2 ul/well of spleen homogenate (27 ug final) (2) Add 23 nL compounds in DMSO solution. The final titration was 0.5 nM to 58 uM. (3) Add 2 ul of substrate (1 mM final) (4) Incubate at 37C for 40 min. (5) Add 2 ul stop solution (1M NaOH and 1M Glycine mixture, pH 10) (6) Detect the assay plate in a ViewLux plate reader (PerkinElmer) with Ex=365 nm and Em=440nm. Keywords: Glucocerebrosidase, beta-glucosidase, Gaucher Disease, pharmacological chaperone, chaperone therapy, high throughput screening, glucocerebrosidase inhibitor, MLSMR, MLSCN, NIH Roadmap, qHTS and NCGC
(In general: Quantitative high-throughput screening tests each substance at several concentrations.)
Consider `Cc1cc(C)n2ncc(C(=O)NCc3ccccc3)c2n1`, for which the compound was called inactive.
In the case of `Cc1cc(C)n2ncc(C(=O)Nc3ccncc3)c2n1` it was “inactive”; in that of `Cc1cc(C)n2ncc(C(=O)Nc3cccc(C(F)(F)F)c3)c2n1`, “inactive”; in that of `Cc1cc(C)n2ncc(C(=O)Nc3ccc(S(C)(=O)=O)cc3)c2n1`, “inactive”.
Regarding `COc1ccc(NC(=O)c2cnn3c(C)cc(C)nc23)cc1OC`, the call was inactive.
In the case of `Cc1cc(C)n2ncc(C(=O)Nc3ccc4c(c3)CCC4)c2n1` it was “inactive”; in that of `CC(=O)Nc1ccccc1NC(=O)c1cnn2c(C)cc(C)nc12`, “inactive”.
In the case of `Cc1cc(C)n2ncc(C(=O)Nc3cccc(C#N)c3)c2n1` it was “inactive”; in that of `Cc1cc(C)n2ncc(C(=O)NC3CCC(C(C)(C)C)CC3)c2n1` (configuration not stated), “inactive”; in that of `Cc1cc(C)n2ncc(C(=O)Nc3ccccc3)c2n1`, “inactive”.
With `Cc1cc(C)n2ncc(C(=O)Nc3ccc(C#N)cc3)c2n1` the entry was “inactive”; with `Cc1cc(C)n2ncc(C(=O)Nc3ccc4c(c3)OCCO4)c2n1`, “inactive”; with `CC(=O)c1ccc(NC(=O)c2cnn3c(C)cc(C)nc23)cc1`, “inactive”.
With `C#Cc1ccc(NC(=O)c2cnn3c(C)cc(C)nc23)cc1`, the outcome was inactive.
Consider `Cc1cc(C)n2ncc(C(=O)N3CCCC3)c2n1`, for which the compound was classed as inactive.
Take `CNC(=O)c1cnn2c(C)cc(C)nc12`: the call was inactive.
In the case of `Cc1cc(C)n2ncc(C(=O)NCC(C)C)c2n1` it was “inactive”; in that of `Cc1cc(C)n2ncc(C(=O)NCc3ccco3)c2n1`, “inactive”.
With `COc1ccc(NC(=O)c2cnn3c(C)cc(C)nc23)cc1F` the entry was “inactive”.
In the case of `Cc1cc(C)n2ncc(C(=O)NC3CCCCC3)c2n1` it was “inactive”; in that of `Cc1cc(C)n2ncc(C(=O)Nc3ccc(C(C)(C)C)cc3)c2n1`, “inactive”.
For the compound `Cc1cccc(NC(=O)c2cnn3c(C)cc(C)nc23)c1`, the outcome was inactive.
With `Cc1cc(C)n2ncc(C(=O)Nc3ccccc3C)c2n1` the entry was “inactive”; with `Cc1cc(C)n2ncc(C(=O)Nc3ccc(C)c(C)c3)c2n1`, “inactive”; with `CC(=O)c1cccc(NC(=O)c2cnn3c(C)cc(C)nc23)c1`, “inactive”.
As for `CC(=O)Nc1ccc(NC(=O)c2cnn3c(C)cc(C)nc23)cc1`, the call was inactive.
In the case of `COc1ccc(NC(=O)c2cnn3c(C)cc(C)nc23)cc1Cl` it was “inactive”; in that of `Cc1ccc(NC(=O)c2cnn3c(C)cc(C)nc23)cc1`, “inactive”.
With `COc1cc(NC(=O)c2cnn3c(C)cc(C)nc23)cc(OC)c1OC` the entry was “inactive”; with `CCc1ccc(NC(=O)c2cnn3c(C)cc(C)nc23)cc1`, “inactive”.
Turning to `Cc1cc(C)n2ncc(C(=O)Nc3ccc4c(c3)OCO4)c2n1`, the compound was called inactive.
With `O=C(Nc1cnn(Cc2ccc(F)cc2)c1)c1cnn2c(C(F)F)cc(-c3ccccc3)nc12` the entry was “inactive”; with `Cc1cc(C)n2ncc(C(=O)Nc3ccc(Br)cc3)c2n1`, “inactive”.
With `Cc1cc(C)n2ncc(C(=O)NC(C)C)c2n1` the entry was “inactive”; with `COc1ccc(NC(=O)c2cnn3c(C)cc(C)nc23)cc1`, “inactive”; with `Cc1cc(C)n2ncc(C(=O)Nc3ccc(C(F)(F)F)cc3)c2n1`, “inactive”.
With `Cc1ccc(NC(=O)c2cnn3c(C)cc(C)nc23)c(C)c1` the entry was “inactive”.
